Hits are enriched below; roughly 6.2% of the tested compounds scored in any of these assays.
AI-2 QS modul = Vibrio harveyi AI-2 quorum sensing modulation; hit rate 0.4% among 300,000; Vibrio harveyi JMH597 AI-2 luminescence/OD600 ratio, 9 h; active compounds read low; strain lacks LuxN and CqsS sensors; 0 = neutral-control median; activity change, % at 7.5 µM; in the data active = activity change below about -75%, passing the limit was not always enough;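 note: luminescence divided by OD600 gain over 9 h not by final OD600 alone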
NTR1 ag = NTR1 (human) agonism | activation, % at 20 µM | hit rate 0.17% among 330,000 | NTR1-U2OS beta-arrestin-GFP spot imaging, agonist mode;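 active = activation at or above 40% of the spot to cytoplasm intensity ratio, with at least 20 cells analyzed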;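 note: 0% = DMSO without peptide and 100% = 100 nM NTR1 peptide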
Target sequence (P30989 whole entry, looked up): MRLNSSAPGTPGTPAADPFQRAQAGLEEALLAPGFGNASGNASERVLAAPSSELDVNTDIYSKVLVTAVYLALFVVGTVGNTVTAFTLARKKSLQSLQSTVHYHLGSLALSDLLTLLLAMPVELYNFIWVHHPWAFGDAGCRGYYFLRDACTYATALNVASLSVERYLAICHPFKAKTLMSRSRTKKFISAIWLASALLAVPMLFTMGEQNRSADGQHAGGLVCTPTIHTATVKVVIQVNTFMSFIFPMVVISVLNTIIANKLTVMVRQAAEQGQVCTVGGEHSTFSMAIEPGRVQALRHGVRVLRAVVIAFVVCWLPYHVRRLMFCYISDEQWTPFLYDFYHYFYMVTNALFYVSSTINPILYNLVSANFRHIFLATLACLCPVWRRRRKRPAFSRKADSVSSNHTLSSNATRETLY
NR3A LBD binder = modulators (binders) of human NR3A ligand-binding domain | NR3A LBD differential scanning fluorimetry, Tm shift; 0% = protein alone, 100% = glycine-bound protein | Tm shift relative to glycine control, % at 25 µM | hit rate 2.5% among 340,000;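 active = melting temperature shift of at least 10% of the positive control shift, at one fixed dose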
AHR act = activators of human aryl hydrocarbon receptor; hit rate 2.5% among 320,000; activation, % at 5 µM; P35869; AHR-responsive luciferase reporter cells, luminescence; in the data active = activation above about 47%;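 note: 0% = vehicle wells and 100% = reference agonist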
SUMO Mot1 rescue = inhibitors of SUMOylation pathway: yeast Mot1-301 growth rescue. S. cerevisiae Mot1-301 growth rescue, ATP luminescence, 38.5C; percent above DMSO median, 100 means doubled. growth rescue, % at 18.8 µM. hit rate 1% among 320,000. AID 2716;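 active = every valid replicate shows activation above 250% relative to neutral control wells; inactive = the rest, any valid replicate at or below 250%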;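 note: OY570 slx delta 5 strain wells were the positive control but not used for scaling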
H9c2 protect = protects H9c2 cardiomyocytes from peroxide injury; protection from H2O2 cell death, % at 20 µM; hit rate 0.63% among 360,000; AID 588492; H2O2 injury protection, ATPLite, 2 h;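 active = compounds giving at least 50% protection of heart cells from peroxide-induced death in the single-dose screen, raw or plate-pattern-corrected value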;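 note: 0% = DMSO wells with peroxide and 100% = DMSO wells without peroxide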
* hit, by the source's call; . = no result given.

SMILES | AI-2 QS modul | NTR1 ag | NR3A LBD binder | AHR act | SUMO Mot1 rescue | H9c2 protect
COc1cccc(-c2nn3c(-c4cc(C)[nH]n4)nnc3s2)c1 | 36 | -1 | -2 | -13 | 6 | 11
CSc1ccc(/C=C/c2ccc3cccc(O)c3n2)cc1 | 10 | 3 | 0 | 32 | 0 | 1
Cc1cc(O)ccc1N/C=C1\CCCC1=O | 13 | -1 | -5 | 12 | 4 | 0
NC(=O)c1ccc(NC(=O)c2ccc(COc3ccccc3Br)cc2)cc1 | . | -1 | 22* | . | . | -1
O=C(CCCn1c(=O)c2cccn2c2cccnc21)NCc1cccc(Br)c1 | 34 | 1 | 1 | -5 | 9 | 8
Cn1c(NCc2c(O)ccc3ccccc23)nc2ccccc21 | 28 | 8 | 14* | 17 | 13 | -12
Cc1ccc(-c2cc(C(=O)Nc3cc(C)ccc3C)[nH]n2)c(O)c1 | 19 | 0 | -10 | -4 | -4 | -3
CC[C@@H]1CC=C[C@H]2[C@H]1C(=O)N(Cc1ccccc1)[C@H]2c1ccoc1 | 10 | 20 | -2 | 5 | 679* | -20
Oc1ccccc1C=NCCN1CCN(CCN=Cc2ccccc2O)C1c1ccccc1O (stereo not given) | . | . | -2 | . | . | 14
Cc1nc(NCCN2CCOCC2)c2oc3ccccc3c2n1 | -17 | 0 | 1 | 4 | -19 | 9
CN(C)CCNC(=O)C(=O)Nc1cc2c3c(c1)CCN3C(=O)CC2 | 17 | -1 | 8 | 0 | -5 | 8
CSc1nc(N)nc(SCC(=O)C(C)(C)C)c1C#N | 16 | 4 | -34 | 21 | 39 | 1
O=c1cccc2n1Cc1cc3ccccc3nc1-2 | 19 | 0 | -3 | 58* | -13 | 1
CCOc1ccccc1N1CC(C(=O)N(C)Cc2cccnc2)CC1=O (stereo not given) | 18 | 0 | 1 | 3 | -11 | 2
CCOc1ncccc1C(=O)Nc1ccc(F)c(Cl)c1 | 12 | 0 | 0 | 61* | -8 | 10
CCOC(=O)c1c(NC(=O)CN2C(=O)NC3(CCCC3)C2=O)sc(C)c1CC | 21 | 3 | 1 | 44 | -14 | -2
C/C(=N/Nc1ccnc2cc(Cl)ccc12)c1ccc(N)cc1 | 11 | -4 | -2 | 57* | 11 | 8
C/C(=N\NC(=O)C1CCCC1)c1ccc(Cl)cc1 | 1 | 0 | -1 | . | -1 | 1
COc1ccc2c(c1)oc(=O)c1ccccc12 | 28 | 2 | -3 | 0 | -16 | -3
O=C(Nc1ccc(N2C(=O)C3C4C=CC(C4)C3C2=O)cc1)Nc1nnc(C(F)(F)F)s1 (stereo not given) | 7 | 0 | 20* | 4 | 964 | -6
O=C(/C=C/c1ccco1)NC(=S)Nc1cccc(-c2nc3ccccc3o2)c1 | 1 | 5 | 4 | 57* | -22 | 42
Cc1ccnc(NC(=O)/C=C/c2ccccc2Cl)c1 | 13 | -1 | 20* | 16 | 14 | -26
O=C(/C=C/c1ccc(Cl)cc1Cl)Nc1ccncc1 | 8 | 4 | 32* | 1 | 225 | -10
Cn1c(C(=O)NC2CCCCCC2)cc2c(=O)n(C)c3ccccc3c21 | 27 | 14 | 1 | 51* | -19 | 40
COc1ccccc1C(=O)Nc1nnc(-c2ccc3c(c2)CCCC3)o1 | 23 | 5 | -9 | 52* | 107 | -5
SMILES | AI-2 QS modul | NTR1 ag | NR3A LBD binder | AHR act | SUMO Mot1 rescue | H9c2 protect
COc1ccc(CN2CCNC(=O)C2CC(=O)N(C)CCCN2CCOCC2)cc1C (stereo not given) | 35 | 1 | 1 | -2 | -6 | 4
COc1ccc(NC(=S)Nc2ccc3nccnc3c2)cc1 | 14 | . | 1 | 7 | -13 | 6
CC(=O)Nc1ccc(SCCN2CC[C@@H](C)CCC2=O)cc1 | . | -1 | -3 | 3 | 8 | 7
CCc1nc(Nc2cccc(F)c2)c2oc3ccccc3c2n1 | 1 | 4 | 12* | 30 | -4 | -4
O=S(=O)(c1ccc(Cl)cc1)N1CCN(C(=S)NCC2CCCO2)CC1 (stereo not given) | 24 | 0 | 11* | 1 | 4 | -6
CC1CC(C)CN(C(=O)C(C)N2CCN(S(=O)(=O)c3cccs3)CC2)C1 (stereo not given) | . | 0 | 3 | 0 | -20 | -5
CN(C)C(/C=C/Nc1ccc([N+](=O)[O-])cc1)=C(C#N)C#N | 14 | 0 | 18* | 32 | 0 | 2
Cc1nn(S(=O)(=O)c2ccc(F)cc2)c(C)c1S(=O)(=O)N1CCOCC1 | 3 | 0 | 3 | 0 | -16 | 6
O=C(c1c(F)cccc1F)N1CCCC(c2nc(-c3ccc(F)cc3)no2)C1 (stereo not given) | 38 | 2 | 2 | 3 | 11 | 4
COc1ccc(N2CCN(c3nc(=S)n(-c4ccccc4)c(C)c3C(C)=O)CC2)cc1 | 35 | 0 | 0 | 2 | 85 | -6
O=C(Nc1ccc(Cl)cc1)Nc1ccc(N2CCCC2)c(S(=O)(=O)Nc2ccccc2Cl)c1 | 42 | 22 | 32* | 6 | -11 | -16
COc1ccc(C(=O)COc2ccccc2C(N)=O)cc1 | 14 | 0 | 0 | 3 | 0 | 69*
COc1ccc(NC(=O)c2cc(-c3ccc(C)c(C)c3O)n[nH]2)cc1Cl | 11 | 10 | 25* | 11 | 16 | -11
COc1cc([N+](=O)[O-])ccc1NC(=O)C1C2C=CC(C2)C1C(=O)O (stereo not given) | 44 | -1 | -2 | -2 | -37 | 2
O=c1c(-c2ccco2)[n+]([O-])c2ccccc2n1OCc1ccccc1 | 23 | -1 | 4 | 61* | -28 | 17
O=C(NCc1ccccc1)c1cc(C2COCCN2S(=O)(=O)c2ccccc2)on1 (stereo not given) | . | . | . | . | . | -6
COc1ccc(OC)c2sc(NC(=O)C3CC3)nc12 | 17 | 0 | 0 | 75* | -4 | -7
O=C(Nc1ccc2c(c1)CCCN2C(=O)c1cccs1)c1ccccc1 | 31 | 2 | 2 | 4 | 214 | 7
CCOC(=O)C1CCN(C(=O)c2cc(S(=O)(=O)N(C)C)ccc2N2CCCC2)CC1 | -1 | 0 | -1 | -1 | 5 | 0
CCCCCCn1c(=O)n2n(c1=O)[C@@H]1CN(S(=O)(=O)c3ccc(C)cc3)C[C@]1(O)[C@@H](OC(=O)NCc1ccccc1)C2 | . | . | . | . | . | 0
CC(C)Cc1cc(C(=O)N2N=C(C(F)F)CC2(O)C(F)F)c2ccccc2n1 (stereo not given) | 11 | 1 | -4 | 4 | 337 | -1

Screening results from PubChem BioAssay.
